Assay results reported in PubChem BioAssay (NCATS).
Inconclusive results are not listed. Calls of active or inactive are those of the source. Calls follow the shape of the dose curve; as a rule, active = well fitted cell-killing curve with a large enough effect; inconclusive = small, poorly fitted or top-dose-only effect, or effect the other way; inactive = flat fitted curve, though single readings scatter.

Assays:
Assay in all cases: Primary qHTS to identify gynecologic anti-cancer compounds using libraries of approved drugs and bioactive compounds (AID 1345084); also: nearly all actives have a fitted effect of over 55% in size
C33A = conditions: Gynecologic cancer cell panel viability, ATPlite luminescence, 48 h; series mostly up to 57.5 µM
Outline: (§1)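 Five-point cytotoxicity, 48 h drug exposure at 37 C, 5% CO2, on cells seeded 16 h beforehand. ATP content read by ATPlite luminescence.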

CAOV3 = conditions: Gynecologic cancer cell panel viability, ATPlite luminescence, 48 h; series mostly up to 57.5 µM
Outline: as §1

CASKI = conditions: Gynecologic cancer cell panel viability, ATPlite luminescence, 48 h; series mostly up to 57.5 µM
Outline: as §1

Es-2 = conditions: Gynecologic cancer cell panel viability, ATPlite luminescence, 48 h; series mostly up to 57.5 µM
Outline: as §1

HeLa = conditions: Gynecologic cancer cell panel viability, ATPlite luminescence, 48 h; series mostly up to 57.5 µM
Outline: as §1

Hek293T = conditions: Gynecologic cancer cell panel viability, ATPlite luminescence, 48 h, control line for the selectivity index; series mostly up to 57.5 µM
Outline: as §1

JEG-3 = conditions: Gynecologic cancer cell panel viability, ATPlite luminescence, 48 h; series mostly up to 57.5 µM
Outline: as §1

OV90 = conditions: Gynecologic cancer cell panel viability, ATPlite luminescence, 48 h; series mostly up to 57.5 µM
Outline: as §1

PA-1 = conditions: Gynecologic cancer cell panel viability, ATPlite luminescence, 48 h; series mostly up to 57.5 µM
Outline: as §1

SKOV3 = conditions: Gynecologic cancer cell panel viability, ATPlite luminescence, 48 h; series mostly up to 57.5 µM
Outline: as §1

Tov-21-G = conditions: Gynecologic cancer cell panel viability, ATPlite luminescence, 48 h; series mostly up to 57.5 µM
Outline: as §1

Tov112D = conditions: Gynecologic cancer cell panel viability, ATPlite luminescence, 48 h; series mostly up to 57.5 µM
Outline: as §1

Measured: Potency

COC(=O)c1ccc(OC(CO)C(O)c2ccc(O)c(OC)c2)c(OC)c1 (stereo not given)
inactive: all assays above

CC1(C)CC2=C3C=CC4C5(C)CCC(O)C(C)(C)C5CCC4(C)C3(C)CCC2(C)C(O)C1 (stereo not given)
inactive: all assays above

CC(C(O)/C=C/C(C)(C)O)C1CCC2(C)C3C(=O)C=C4C(CCC(O)C4(C)C)C3(C)CCC12C (stereo not given)
inactive: all assays above

CC(C)=CCC/C(C)=C/CCC1(C)Oc2c(c(O)cc3c2CN(C(CCC(=O)O)C(=O)O)C3=O)CC1O (stereo not given)
inactive: all assays above

C[C@@H]1O[C@@H](OC[C@H]2O[C@@H](Oc3cc(O)cc4c3C(=O)C(O)(Cc3ccc(O)cc3)O4)[C@H](O)[C@@H](O)[C@@H]2O)[C@H](O)[C@H](O)[C@H]1O (stereo not given in full)
inactive: all assays above

C[C@@H]1N[C@H]2N(C1=O)c1ccccc1[C@@]2(O)C[C@@H]1C(=O)N[C@@H](C)c2nc3ccccc3c(=O)n21
inactive: all assays above

O=C1NC(Cc2c[nH]c3ccccc23)C(=O)NC1Cc1c[nH]c2ccccc12 (stereo not given)
inactive: all assays above

CC1(C)CCC(C)(C)c2cc(C3(c4ccc(C(=O)O)cc4)OCCO3)ccc21
inactive: all assays above

Nc1nc(-n2cc(C(=O)O)c(=O)c3cc(F)c(N4CC(O)C4)c(Cl)c32)c(F)cc1F
inactive: all assays above

CCOc1cc(C)c(Cl)cc1S(=O)(=O)n1cnc2ccccc21
inactive: all assays above

Cc1cc(C)c2c(N)c(C(=O)NCc3ccc(Cl)cc3)sc2n1
inactive: all assays above

COc1ccccc1NC(=O)OCC1CCN(C(=O)OC(C)(C)C)CC1
inactive: all assays above

CC12CCC3c4ccc(O)cc4CCC3C1CC(OC1OC(C(=O)O)C(O)C(O)C1O)C2O (stereo not given)
inactive: all assays above

COC(=O)CC(C)(O)CC(=O)OCc1ccc(O[C@@H]2O[C@H](CO)[C@@H](O)[C@H](O)[C@H]2O)cc1 (stereo not given in full)
inactive: all assays above

C[C@@H]1C(=O)O[C@H]2[C@@H](O)C34[C@H]5C[C@@H](C(C)(C)C)C36[C@@H](OC(=O)[C@@H]6O)O[C@@]4(C(=O)O5)[C@@]12O (stereo not given in full)
inactive: all assays above
